The whole screen tested about 16,000 compounds, of which about 5,700 (36%) were called active. Inconclusive results (about 24%) are left out. The list shows a part of the results. Unmarked numbers belong to inactive results. Calls come from the whole dose curve; as a rule, active = well fitted curve in the direction sought with a large enough effect; inconclusive = small, poorly fitted or top-dose-only effect, or effect the other way; inactive = no such curve, though single readings can be large or run the other way.
% is set by controls: 0 for no effect and ±100 for the full control effect.

Cytochrome P450 1A2 (Homo sapiens), sequence (P05177 whole entry, looked up): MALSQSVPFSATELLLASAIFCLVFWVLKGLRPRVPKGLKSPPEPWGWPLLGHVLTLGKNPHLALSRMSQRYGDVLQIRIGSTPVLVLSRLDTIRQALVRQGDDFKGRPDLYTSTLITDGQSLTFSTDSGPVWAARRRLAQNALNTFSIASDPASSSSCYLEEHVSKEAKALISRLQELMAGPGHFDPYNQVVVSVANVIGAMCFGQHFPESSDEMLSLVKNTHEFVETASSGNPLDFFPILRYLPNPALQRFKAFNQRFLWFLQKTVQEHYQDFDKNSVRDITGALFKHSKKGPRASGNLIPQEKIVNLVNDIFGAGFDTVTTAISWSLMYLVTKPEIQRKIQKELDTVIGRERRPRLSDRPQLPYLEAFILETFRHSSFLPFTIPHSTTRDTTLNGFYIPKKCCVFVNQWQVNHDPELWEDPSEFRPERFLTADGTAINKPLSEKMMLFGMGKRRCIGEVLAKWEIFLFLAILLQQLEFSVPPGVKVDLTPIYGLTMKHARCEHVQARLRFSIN

The test has as its target Cytochrome P450 1A2 (Homo sapiens) (UniProt P05177). Put plainly: Cytochrome panel assay with activity outcomes. The note with it: recombinant CYP, pro-luciferin dealkylation, luminescence, p450-cyp1a2; series mostly up to 57.1 µM; activity, negative = inhibition: at the top concentration.
Consider `Cc1ccc(S(=O)(=O)N[C@H](CO)C(=O)O)cc1`, for which the activity, negative = inhibition was -12% [at 11.4 µM]. Same read-out and setting: then `C[C@]1(c2ccccc2)O[C@@H]2C[C@@H]3[C@@H]4CCC5=CC(=O)C=C[C@@]5(C)[C@]4(F)[C@H](O)C[C@]3(C)[C@@]2(C(=O)CO)O1`, with -16.4% [at 2.29 µM]; and `CC(C)NC(=O)N1CCCC2(CCN(C(=O)c3cc(C(F)(F)F)cc(C(F)(F)F)c3)CC2)C1`, with -10.6%; and `COC(=O)c1cn(NC(=O)c2ccc(F)cc2)c(=O)c2ccccc12`, with -20.8%. Usually AC50 stands for the midpoint of the concentration-response curve, whichever way the signal moves. With `O=C(N/N=C/c1c[nH]c2ccc(Br)cc12)c1ccn(Cc2ccc(Cl)cc2)n1`, the AC50 was 3.16 µM (active). Turning to `O=C(Cc1ccc(Cl)c(Cl)c1)OCCN1CCCC1`, the AC50 was 12.6 µM (active).

With `Cc1ccc(C)c(-n2c(Cc3cc(=O)[nH]c(=O)[nH]3)nnc2SCC(=O)NCC2CCCO2)c1` (stereo not drawn), the “activity, negative = inhibition” value was -2.07%.

For `COc1cccc(-c2cc(C(F)(F)F)nc(N3CCN(c4ccccc4)CC3)n2)c1`, the AC50 is 12.6 µM (active). Still for that read-out and setting: with `O=S(=O)(NCCNC/C=C\c1ccc(Br)cc1)c1cccc2cnccc12` the figure was 2 µM (active).

With `CCOC(=O)CSc1n[nH]c(NC(=O)c2ccccc2)n1`, the half-maximal activity concentration (AC50) is 10 µM (active). Take `Cc1cccc(CNc2ncnc3ccc(-c4cccc(C#N)c4)cc23)c1`: the AC50 was 0.631 µM (active). In the case of `CC1(C)SC(=S)N(Cc2ccc3c(c2)OCO3)C1N(O)C(=O)NC1CCCCC1` (stereo not drawn), the “activity, negative = inhibition” value is -27.1%. Still for that read-out and setting: with `O=C(c1cc(C(F)(F)F)cc(C(F)(F)F)c1)N1CCC2(CCCN(Cc3ccncc3)C2)CC1` the figure was -16.3%. Take `Cc1ccc(/C=C/C2=Cc3c(sc(NC(=O)CSc4n[nH]c(N)n4)c3C#N)C(C)(C)C2)o1`: the “activity, negative = inhibition” value was -29.2%. On to `CN(C)/N=N\c1nc[nH]c1C(N)=O`, for which the “activity, negative = inhibition” value is -11.7% [at 25.6 µM]. Still for that read-out and setting: with `CNCCc1ccccn1` the figure was -3.65% [at 25.6 µM]. As to `CC(=O)c1cccc(NC(=O)CSCc2ccccc2)c1`, the AC50 was 2 µM (active). On to `CC(=O)N/N=C/c1cc([N+](=O)[O-])ccc1OCCOc1ccccc1`, for which the “activity, negative = inhibition” value was -7.66%.

As to `Cc1cc(NC(=O)Nc2ccc3c(ccn3C)c2)sn1`, the AC50 was 5.01 µM (active).

Take `CSc1nnc(-c2cc3c(-c4ccccc4)nn(C)c3s2)n1C`: the concentration at half-maximal activity (AC50) was 0.501 µM (active). Same read-out and setting: with `C/C(CC(=O)Nc1cc(C)ccn1)=N\NC(=O)COc1cccc(C)c1` the figure was 14.1 µM (active). `COc1ccc(-n2c(=O)cnc3cnc(Oc4ccccc4)nc32)cc1`: the AC50 is 15.8 µM (active). With `CNc1ncnc2ccc(-c3ccccc3CN(C)C)cc12`, the concentration at half-maximal activity (AC50) is 3.16 µM (active). As for `Cc1ccc(N=CC2=C(O)CC(c3ccco3)CC2=O)cc1` (stereo not drawn), the AC50 is 25.1 µM (active). Same read-out and setting: then `Cc1cc2cc(C)c3nnc(SCC(=O)NCc4ccc5c(c4)OCO5)n3c2cc1C`, with 20 µM (active); and `Nc1ccc(-c2nc3c(Cl)c(N)ccc3[nH]2)cc1`, with 0.794 µM (active). Take `O=C(NCCN1CCCC1)C1(S(=O)(=O)c2ccc(Cl)cc2)CC1`: the “activity, negative = inhibition” value is -19.8%. `COc1cccc(/C(O)=C2/C(=O)C(=O)N(Cc3cccnc3)C2c2ccco2)c1` (stereo not drawn): the “activity, negative = inhibition” value is -6.23%. Still for that read-out and setting: then `O=C(/C=C\c1ccccc1)c1ccccc1O`, with -10.2% [at 11.4 µM]. Take `CN1CCN(c2ncc3nc(CCc4ccccc4)c(=O)n(Cc4cccs4)c3n2)CC1`: the AC50 was 15.8 µM (active). With `COC(=O)C/C=C\[C@@H](C)[C@@H](/C=N\O[C@@H](C)c1cc(-c2c(C)cc(C)cc2C)no1)OC`, the activity, negative = inhibition is -3.54% [at 11.4 µM]. On to `CCN(CC)CC[n+]1ccc2c(C)c3[nH]c4ccccc4c3c(C)c2c1`, for which the AC50 was 2.51 µM (active). The same measure, in the same setting: then `CN(C)c1ccc(-c2ccc3ncnc(-n4ccnc4)c3c2)cc1`, with 0.316 µM (active); and `CCOC(=O)[C@@]12C[C@@H]1/C(=N/O)c1ccccc1O2`, with 3.98 µM (active). As to `Fc1ccc(Cn2c(SCc3ccc(F)c(C(F)(F)F)c3)nnc2C(F)(F)F)cc1`, the “activity, negative = inhibition” value is -29.4%. Still for that read-out and setting: then `C[N+](C)(C)CCCCCNCC12CC3CC(CC(C3)C1)C2`, with 0.614%. Same read-out and setting: then `C=CCNC(=O)c1cccn1-c1ccsc1C(=O)OC`, with -26.4%. With `CN=C1N[C@H](c2ccccc2)N(c2ccccc2)S1`, the AC50 was 1.26 µM (active). Regarding `Cn1c(=O)c2[nH]c(-c3ccccc3)nc2n(C)c1=O`, the AC50 was 2 µM (active). As for `CCOC(=O)c1c(NC(=O)Nc2ccccc2)sc(C)c1C`, the AC50 was 3.55 µM (active). Take `N=c1n(-c2ccccc2)c(O)cc(=O)n1-c1ccccc1`: the “activity, negative = inhibition” value was -4.91%. In the case of `Cn1c(=O)n(C)c2cc([N+](=O)[O-])c(N3CCN(C(=O)c4ccccc4Cl)CC3)cc21`, the “activity, negative = inhibition” value was 6.96%. On the same count and under the same terms, with `O=[N+]([O-])c1ccc(N2CCN(CCOc3nonc3-c3ccccc3)CC2)c(Cl)c1` the figure was -19.6%. As for `O=C(O)c1nn(-c2ccccc2)nc1-c1nn(-c2ccccc2)nc1C(=O)O`, the “activity, negative = inhibition” value was -3.23%. Regarding `COc1cccc([C@H]2Oc3ccc(OC)cc3/C(=N\OC[C@@H](O)[C@@H]3O[C@@H]4OC(C)(C)O[C@@H]4[C@H]3O)[C@@H]2O)c1`, the activity, negative = inhibition was -8.99% [at 11.4 µM].

In the case of `O=S(=O)(O)C1CCNCC1`, the “activity, negative = inhibition” value is 7.71%. Regarding `Cc1noc(C)c1C(=O)N1CCC2(CCCN(c3ccccc3)C2)CC1`, the “activity, negative = inhibition” value is 4.79%.

As to `Cc1cc(C)n(-c2nc(NC(C)C)nc(NC(C)C)n2)n1`, the AC50 is 10 µM (active).

Source of the values: PubChem BioAssay AID1851 (National Center for Advancing Translational Sciences (NCATS), 2009).
